In PubChem BioAssay AID504332 (National Center for Advancing Translational Sciences (NCATS), 2011):
The whole screen tested about 350,000 compounds, of which about 31,000 (8.9%) were called active. Inconclusive results (about 15%) are left out. Calls come from the whole dose curve; as a rule, active = well fitted inhibition curve with a large enough effect; inconclusive = small, poorly fitted or top-dose-only effect; inactive = no such curve, though single readings can be large or run the other way. The full list was thinned out, with actives kept by preference.

biological target: Histone-lysine N-methyltransferase EHMT2 (Homo sapiens) (UniProt Q96KQ7); assay: qHTS Assay for Inhibitors of Histone Lysine Methyltransferase G9a; details: G9a H3K9 monomethylation, AlphaScreen, 2 h; series mostly up to 59 µM; activity, negative = inhibition: at the top concentration; note: nearly all actives have a fitted effect of over 75% in size
Sequence (Q96KQ7 913-1193 limits assumed): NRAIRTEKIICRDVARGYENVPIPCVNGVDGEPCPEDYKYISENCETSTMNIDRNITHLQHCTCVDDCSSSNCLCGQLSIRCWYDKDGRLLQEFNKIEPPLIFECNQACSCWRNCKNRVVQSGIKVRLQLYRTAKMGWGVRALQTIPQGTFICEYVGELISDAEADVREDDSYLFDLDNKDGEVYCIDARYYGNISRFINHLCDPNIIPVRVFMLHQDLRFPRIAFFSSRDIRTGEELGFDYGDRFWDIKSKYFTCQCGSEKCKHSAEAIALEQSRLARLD
Procedure, shortened: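 Compounds were preincubated with 20 nM G9a for 15 min, after which biotinylated H3K9 peptide (500 nM) and SAM (20 uM) started a 2 h room-temperature reaction. Monomethylated product was quantified by antibody-based AlphaScreen chemiluminescence.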
% is set by controls: 0 for no effect and ±100 for the full control effect; potency is the fitted concentration of half-maximal effect.

Row | SMILES | Potency | activity, negative = inhibition
1 | COc1ccc(Cc2n[nH]c(=S)n2NC(=O)Nc2ccc(C)cc2)cc1 | 8.91 µM (active) | 
2 | CCOc1ccc(C(=O)NCC(=O)N2CCN(c3ccc(C(F)(F)F)cn3)CC2)cc1 |  | 13.9% (inactive)
3 | CCc1cccc(NC(=O)C2CCCN(S(=O)(=O)c3ccc4[nH]c(=O)ccc4c3)C2)c1 (configuration not stated) |  | -12.2% (inactive)
4 | CC(=O)Nc1cccc(C(=O)OCC(=O)c2ccc3c(c2)OCO3)c1 |  | -29% [at 102 µM] (inactive)
5 | O=C(COC(=O)Cn1[nH]c(=O)c2ccccc2c1=O)Nc1ncc(Cl)cc1Cl | 56.2 µM (active) | 
6 | Cc1cc(C)cc(NC(=S)NCCc2c[nH]c3ccccc23)c1 | 39.8 µM (active) | 
7 | C=CCOc1ccc(/C=C/C(=O)OCC(=O)NCC2CCCO2)cc1 (configuration not stated) |  | 6.35% [at 12.7 µM] (inactive)
8 | CN1CCN(CCCCOc2cccc3ccccc23)CC1 |  | 26.3% [at 2.33 µM] (inactive)
9 | O=C(COC(=O)c1ccc(Oc2ccccc2)cc1)Nc1nnc(-c2ccccc2)o1 |  | 17.6% [at 12.7 µM] (inactive)
10 | CC(C)(C)NS(=O)(=O)c1ccc(NC(=O)C2CCCO2)cc1 (configuration not stated) |  | 51.9% [at 102 µM] (inactive)
11 | Cc1ccc(C(=O)c2c(NC(=O)c3ccccc3)sc(C)c2C)cc1 | 8.91 µM (active) | 
12 | CCN(CC)CCOc1ccc2c(c1)C(=NNC(=O)c1ccccn1)c1cc(OCCN(CC)CC)ccc1-2 | 22.4 µM (active) | 
13 | COCCNS(=O)(=O)c1cc(-c2nn3c(C)nnc3c3ccccc23)ccc1C |  | -0.274% (inactive)
14 | Cc1ccccc1-n1c(=O)c2ccccc2n(Cc2ccc(F)cc2)c1=O |  | 3.97% (inactive)
15 | O=C(CN1C(=O)CCn2nc(-c3ccccc3)cc21)NCc1ccccc1 |  | -6.9% (inactive)
16 | CC(C)CNC(=S)NNC(=O)c1nn(C)cc1Cl |  | 20.3% (inactive)
17 | COc1ccccc1N1CCN(C2C(=O)c3ccccc3N2C(C)=O)CC1 (configuration not stated) |  | -29% (inactive)
18 | CC(=O)N1CCOc2ccc(S(=O)(=O)N3CCN(c4cccc(C(F)(F)F)c4)CC3)cc21 |  | 2.97% [at 102 µM] (inactive)
19 | COc1ccc(S(=O)(=O)N2CCN(CC(=O)NCC3(N4CCOCC4)CCCCC3)CC2)cc1 |  | -3.79% [at 12.7 µM] (inactive)
20 | CC(=O)Nc1ccc(NC(=O)c2ccc3c(c2)C(=O)N(c2ccccc2C)C3=O)cc1 | 39.8 µM (active) | 
21 | CCC1Oc2ccc(Cl)cc2N(CC(=O)O)C1=O (configuration not stated) |  | -29.8% [at 102 µM] (inactive)
22 | Cc1ccc([C@@H]2CC=C(C(=O)O)[C@H](c3cccc(Cl)c3)N2S(=O)(=O)c2ccc(C)cc2)cc1 |  | 3.76% [at 2.33 µM] (inactive)
23 | CCOC(=O)c1c(C)oc2nc(C)nc(Nc3ccc(CC)cc3)c12 |  | -15% (inactive)
24 | COc1cc(C(c2c(NC(=O)c3ccco3)sc(C)c2C)N2CCOCC2)cc(OC)c1OC (configuration not stated) | 50.1 µM (active) | 
25 | CCC(=O)Nc1ccc2nc(C)n(Cc3ccccc3Cl)c(=O)c2c1 |  | 6.34% (inactive)

Row | SMILES | Potency | activity, negative = inhibition
26 | CCN(CC)CCCNC(=O)c1cc2c(=O)[nH]c3ccc(C)cc3c2s1 |  | 17.6% [at 102 µM] (inactive)
27 | Oc1ccccc1C1=NN(c2ccccc2)C(c2ccccc2)C1 (configuration not stated) |  | 99% [at 102 µM] (inactive)
28 | Cc1ccc2c(=O)c(C(=O)c3ccc(Cl)cc3)cn(CC(=O)NC3CCCCC3)c2n1 |  | 1.24% (inactive)
29 | Cc1ccc(N/N=C2\COC(C)(C)CC2=O)cc1 | 44.7 µM (active) | 
30 | Cc1ccc(NC(=O)CSc2nnc3[nH]c(=O)cc(C)n23)cc1Cl |  | -15.6% (inactive)
31 | COc1ccccc1C(=O)Nc1ccc(OCC(=O)N2CCCCC2)cc1 |  | 11.7% [at 2.33 µM] (inactive)
32 | COc1ccc(-c2nnc(SC(C)C(=O)NC3CC3)o2)cc1 (configuration not stated) |  | 3.83% [at 12.7 µM] (inactive)
33 | O=C(O)C1OC(C(=O)O)C2C1C(F)(F)C2(F)F (configuration not stated) | 39.8 µM (active) | 
34 | O=[N+]([O-])c1ccccc1/C=C/CN1CCC(O)CC1 | 39.8 µM (active) | 
35 | O=C(Nc1ccc(OC(F)(F)F)cc1)C1CCCN(S(=O)(=O)c2ccc(Br)s2)C1 (configuration not stated) |  | 14.2% (inactive)
36 | CCC(NC(=O)c1cc(COc2ccc(F)c(F)c2)on1)c1ccncc1 (configuration not stated) |  | 13.4% [at 12.7 µM] (inactive)
37 | CC(=O)c1ccc(N2CCN(S(=O)(=O)c3ccc4c(c3)CC(=O)N4C)CC2)cc1 |  | 0.477% [at 102 µM] (inactive)
38 | Cc1cccc(OCCCC(=O)Nc2sc3c(c2C(N)=O)CCC(C)C3)c1 (configuration not stated) |  | -6.2% (inactive)
39 | COc1ccc(Nc2nc(-c3cccnc3)nc3ccccc23)cn1 | 35.5 µM (active) | 
40 | COc1ccc(-c2cc(C(=O)NCCCN3CCOCC3)no2)cc1 |  | 14.1% [at 102 µM] (inactive)
41 | Cc1ccc(-c2onc(C)c2C)cc1S(=O)(=O)Nc1ccccn1 |  | 2.82% (inactive)
42 | COc1ccccc1CCNC(=O)CN1C(=O)NC2(CCCC2)C1=O |  | 8.45% [at 0.501 µM] (inactive)
43 | Cc1nnc(N2CCCC(C(=O)NCCN(C)C)C2)c2nn(-c3ccccc3)c(C)c12 (configuration not stated) |  | -30.8% (inactive)
44 | CCOC(=O)c1ccc(NC(=O)c2csc3c2CCCCC3)cc1 |  | -24.4% (inactive)
45 | CCOCCCNC(=O)c1c(NC(=O)Cc2coc3ccc(C)cc23)sc2c1CCC2 |  | -21.4% (inactive)
46 | COc1cccc(C(=O)Nc2ccc3oc(-c4ccc5ccccc5c4)nc3c2)c1 |  | -48.7% (inactive)
47 | Cc1ccc2sc(NNC(=O)c3ccc4c(c3)OCCO4)nc2c1C | 10 µM (active) | 
48 | CCOc1cc(/C=N/O)ccc1OCc1ccccc1F |  | 2.07% (inactive)
49 | COc1ccccc1C(=O)N1CCN=C1SCc1cccnc1 |  | 4.75% [at 12.7 µM] (inactive)
50 | CCOC(=O)c1ccc(N2C(=O)CC(N3CC(C)OC(C)C3)C2=O)cc1 (configuration not stated) |  | -40.5% (inactive)

Row | SMILES | Potency | activity, negative = inhibition
51 | CCOc1ccc(NS(=O)(=O)c2ccc(C(=O)NC3CCN(Cc4ccccc4)CC3)cc2)cc1 |  | 17.4% [at 2.33 µM] (inactive)
52 | O=S(=O)(NC1CCCCC1N1CCN(c2ccccc2F)CC1)c1ccccc1 (configuration not stated) |  | 35.8% [at 102 µM] (inactive)
53 | Cn1c(SCC(=O)Nc2nccs2)nnc1-c1cccnc1 |  | -4.03% (inactive)
54 | O=C(CSc1ccccc1)Nc1ccc(C(=O)Nc2cccc(O)c2)cc1 |  | 15.3% [at 102 µM] (inactive)
55 | Cn1ccnc1SCC(=O)Nc1ccc2c(c1)OCCO2 |  | 34.5% [at 102 µM] (inactive)
56 | Brc1ccccc1/C=N/Nc1nc2ccccc2o1 |  | 2.92% [at 102 µM] (inactive)
57 | CN(C)S(=O)(=O)c1cccc(NC(=O)COc2ccc3ccccc3c2)c1 |  | -10.1% [at 12.7 µM] (inactive)
58 | c1ccc(-n2nc3ccccc3n2)cc1 |  | 3.29% (inactive)
59 | C/C=C/C=N/NC(=O)c1ccncc1 |  | 3.78% [at 12.7 µM] (inactive)
60 | Cc1ccc(NC(=O)c2sc3nc(N)c(C#N)cc3c2N)cc1 | 7.94 µM (active) | 
61 | COc1cc2nc(Cl)nc(NCCO)c2cc1OC |  | -40.9% [at 102 µM] (inactive)
62 | COc1cccc(Cn2cnc3c([N+](=O)[O-])c(C)c(C)cc32)c1 |  | -11.2% [at 102 µM] (inactive)
63 | O=C(Nc1cccc(-c2cccc(Cl)c2)c1)C1CCN(C2CCC2)CC1 |  | -4.3% [at 0.0925 µM] (inactive)
64 | Cc1ccc(C(=O)c2ccc(N3CCN(C)CC3)c([N+](=O)[O-])c2)cc1 |  | -20.6% (inactive)
65 | O=C1CC[C@H](O)CCN1[C@H](CSc1ccc(Br)cc1)Cc1ccccc1 |  | 11.1% [at 2.33 µM] (inactive)
66 | CCOC(=O)C1CCCN(C(=O)c2ccc(C)c(S(=O)(=O)N3CCCCC3)c2)C1 (configuration not stated) |  | 38.4% [at 12.7 µM] (inactive)
67 | CC(=O)Cn1cnc2c(cnn2-c2ccccc2)c1=O |  | 1.7% [at 102 µM] (inactive)
68 | CCOC(=O)N1CCN(Cc2nc(N)nc(Nc3ccc(C)cc3)n2)CC1 |  | -23.8% [at 2.33 µM] (inactive)
69 | Cc1nc2ccc(NC(=O)C3CCCCC3)cc2s1 |  | 8.28% [at 12.7 µM] (inactive)
70 | Cc1[nH]c2ccccc2c1C(c1ccccc1)c1cccs1 (configuration not stated) |  | -1.34% (inactive)
71 | CCc1cccc(NC(=O)CN(c2ccc(C)c(C)c2)S(=O)(=O)c2ccsc2C(=O)OC)c1 |  | 5.26% (inactive)
72 | Cc1ccc(NC(=O)CCN2C(=O)c3ccccc3C2=O)cc1C |  | 4.98% [at 102 µM] (inactive)
73 | O=C(CN1C(=O)S/C(=C\c2ccccc2Cl)C1=O)NC1C=CS(=O)(=O)C1 (configuration not stated) |  | 25.3% [at 102 µM] (inactive)
74 | Cc1ccc(S(=O)(=O)CC(=O)Nc2sc(C)c(C)c2C(N)=O)cc1 |  | -22.4% [at 0.501 µM] (inactive)
75 | CCOc1ccc(S(=O)(=O)Nc2ccc(OC)nc2)cc1 |  | 20.7% [at 102 µM] (inactive)

Row | SMILES | Potency | activity, negative = inhibition
76 | CCCCSc1nnc(-c2ccc(NC(=O)CC)cc2)n1C | 50.1 µM (active) | 
77 | CCN(CC)c1ccc(NC(=O)CN2CCN(c3ccccn3)CC2)cc1 | 44.7 µM (active) | 
78 | CCOc1cc(N2CCOCC2)c(OCC)cc1NC(=O)c1ccc(C)s1 | 44.7 µM (active) | 
79 | CC1=CC(C)(C)Nc2ccc(OC(=O)CN3C(=O)C4CCCCC4C3=O)cc21 (configuration not stated) |  | 2.3% (inactive)
80 | COc1ccc(Cl)cc1NC(=O)CN(C)C(=O)CNC(=O)C12CC3CC(CC(C3)C1)C2 |  | 7.61% [at 12.7 µM] (inactive)
81 | Cc1cccc(-n2ncc(C(=O)N3CCc4ccccc4C3)c2C2CCN(C(=O)OC(C)(C)C)CC2)c1 |  | -1.5% (inactive)
82 | CC(C)CC(=O)N1CCN(Cc2ccccc2Br)CC1 | 20 µM (active) | 
83 | COc1ccc(-n2cnnc2SCC(=O)Nc2cccc([N+](=O)[O-])c2)cc1 |  | -3.5% [at 102 µM] (inactive)
84 | O=C(c1ccc[nH]c1=S)N1CCN(S(=O)(=O)c2ccc(Br)cc2Cl)CC1 | 8.91 µM (active) | 
85 | Cc1nnnn1/C(=C\c1ccccc1)C(=O)OCC(=O)N1CC2(C)CC1CC(C)(C)C2 (configuration not stated) |  | -22.1% (inactive)
86 | CCCCn1c(=O)c2oc3ccccc3c2n(CC(=O)Nc2ccccc2OC)c1=O |  | 6.86% (inactive)
87 | C/C(=N\NS(=O)(=O)c1cccc([N+](=O)[O-])c1)c1cc2ccccc2o1 | 12.6 µM (active) | 
88 | O=C(CN1CCN(C(=O)c2cccc(F)c2)CC1)Nc1ccccc1F | 56.2 µM (active) | 
89 | CCc1c(C)[nH]c(=S)c(C#N)c1C | 1.12 µM (active) | 
90 | O=C(c1cc(COc2ccc(F)c(F)c2)on1)N1CCOCC1 |  | -4.01% [at 0.501 µM] (inactive)
91 | Cc1n[nH]c(=S)n1/N=C/c1ccc(Br)o1 | 3.16 µM (active) | 
92 | CCc1ccccc1NC(=O)N1CCN(C(=O)c2nsc3ccccc23)CC1 |  | 12.5% (inactive)
93 | CCC(=O)N1CCc2cc(S(=O)(=O)NC(C(=O)Nc3ccc(C(C)=O)cc3)C(C)C)ccc21 (configuration not stated) |  | 1.46% (inactive)
94 | CC1CCN(C(=O)c2cccc(S(=O)(=O)N3CCCc4ccccc43)c2)CC1 |  | 10.4% [at 2.33 µM] (inactive)
95 | O=C(Nc1ccc2nc(SCC(=O)N3CCc4ccccc43)sc2c1)c1ccccc1F |  | 33.7% (inactive)
96 | COc1ccc(CNC(=O)Cc2coc3ccc(C(C)C)cc23)cc1 |  | 12% (inactive)
97 | COc1ccc(-c2nnc(SCC(=O)NC3CCCCC3)o2)cc1OC |  | 5.72% [at 102 µM] (inactive)
